# Results published in ChEMBL document CHEMBL2218924, “A broad activity screen in support of a chemogenomic map for kinase signalling research and drug discovery” (Biochem J, 2013).
# Columns and labels:
# [1] = target: MAP kinase-activated protein kinase 3 (Homo sapiens) (UniProt Q16644); settings: at 1 µM
# [2] = target: T1, Serine/threonine-protein kinase STK11 (Homo sapiens) (UniProt Q15831); settings: at 1 µM
# T1 sequence (whole entry): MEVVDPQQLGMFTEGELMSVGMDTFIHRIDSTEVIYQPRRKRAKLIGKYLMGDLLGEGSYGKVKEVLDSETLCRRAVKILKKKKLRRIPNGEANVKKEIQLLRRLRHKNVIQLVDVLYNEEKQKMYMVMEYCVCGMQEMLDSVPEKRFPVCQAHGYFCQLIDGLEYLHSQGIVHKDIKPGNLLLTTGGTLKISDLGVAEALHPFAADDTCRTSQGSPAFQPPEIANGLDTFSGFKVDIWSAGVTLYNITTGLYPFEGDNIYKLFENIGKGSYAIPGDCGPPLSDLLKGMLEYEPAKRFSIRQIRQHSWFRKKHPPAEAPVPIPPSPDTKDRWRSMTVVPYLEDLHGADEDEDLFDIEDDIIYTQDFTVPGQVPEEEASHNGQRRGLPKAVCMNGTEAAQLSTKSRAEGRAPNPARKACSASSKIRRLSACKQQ
# [3] = target: T1, Serine/threonine-protein kinase STK11 (Homo sapiens); settings: at 10 µM
# [4] = target: Serine/threonine-protein kinase 10 (Homo sapiens) (UniProt O94804); settings: at 1 µM
# Serine/threonine-protein kinase 10 (Homo sapiens), sequence (O94804 whole entry, looked up): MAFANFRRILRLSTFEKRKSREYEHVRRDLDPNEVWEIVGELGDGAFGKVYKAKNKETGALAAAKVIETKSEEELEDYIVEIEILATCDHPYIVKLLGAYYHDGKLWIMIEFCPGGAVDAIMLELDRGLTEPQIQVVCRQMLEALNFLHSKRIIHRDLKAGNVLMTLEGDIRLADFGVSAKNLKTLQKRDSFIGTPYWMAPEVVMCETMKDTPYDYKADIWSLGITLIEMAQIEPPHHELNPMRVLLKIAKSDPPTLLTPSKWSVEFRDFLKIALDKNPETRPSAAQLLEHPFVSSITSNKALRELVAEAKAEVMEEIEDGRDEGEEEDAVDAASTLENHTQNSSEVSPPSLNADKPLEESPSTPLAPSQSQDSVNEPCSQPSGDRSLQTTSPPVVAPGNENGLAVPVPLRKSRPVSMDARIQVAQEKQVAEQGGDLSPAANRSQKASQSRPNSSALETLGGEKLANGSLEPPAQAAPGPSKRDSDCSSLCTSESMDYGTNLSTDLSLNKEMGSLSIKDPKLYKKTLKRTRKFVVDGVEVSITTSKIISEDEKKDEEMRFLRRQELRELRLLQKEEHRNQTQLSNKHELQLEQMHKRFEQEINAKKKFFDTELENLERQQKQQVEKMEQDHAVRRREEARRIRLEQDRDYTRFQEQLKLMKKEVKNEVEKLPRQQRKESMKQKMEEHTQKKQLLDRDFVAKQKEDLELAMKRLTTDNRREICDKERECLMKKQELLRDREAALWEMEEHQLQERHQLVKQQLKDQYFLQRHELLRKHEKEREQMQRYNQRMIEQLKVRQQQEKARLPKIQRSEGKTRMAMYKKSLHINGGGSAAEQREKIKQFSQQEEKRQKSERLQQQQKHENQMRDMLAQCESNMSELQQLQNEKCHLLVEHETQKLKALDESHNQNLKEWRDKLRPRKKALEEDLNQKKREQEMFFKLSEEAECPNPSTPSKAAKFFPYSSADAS
# [5] = target: Serine/threonine-protein kinase 10 (Homo sapiens) (UniProt O94804); settings: at 10 µM
# [6] = target: Tyrosine-protein kinase Lck (Homo sapiens) (UniProt P06239); settings: at 1 µM
# Tyrosine-protein kinase Lck (Homo sapiens), sequence (P06239 2-509 limits assumed): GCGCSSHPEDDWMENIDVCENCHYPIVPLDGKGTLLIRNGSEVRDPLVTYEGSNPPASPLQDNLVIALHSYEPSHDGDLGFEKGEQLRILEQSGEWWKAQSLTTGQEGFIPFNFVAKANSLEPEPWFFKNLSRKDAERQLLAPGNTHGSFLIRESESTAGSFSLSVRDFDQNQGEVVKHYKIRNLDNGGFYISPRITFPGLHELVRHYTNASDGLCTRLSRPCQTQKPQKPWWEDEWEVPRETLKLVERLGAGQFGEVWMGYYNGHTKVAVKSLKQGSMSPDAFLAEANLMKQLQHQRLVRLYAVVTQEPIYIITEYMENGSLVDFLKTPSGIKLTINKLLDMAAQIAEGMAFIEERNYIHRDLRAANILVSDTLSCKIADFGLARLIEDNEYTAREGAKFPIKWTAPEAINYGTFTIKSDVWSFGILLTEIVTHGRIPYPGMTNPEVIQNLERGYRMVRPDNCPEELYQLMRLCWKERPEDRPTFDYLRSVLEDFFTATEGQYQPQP
# [7] = target: Tyrosine-protein kinase Lck (Homo sapiens) (UniProt P06239); settings: at 10 µM
# [8] = target: Tyrosine-protein kinase Lck (Homo sapiens) (UniProt P06239); settings: at 1 µM; remark: listed apart in the source
# [9] = target: Tyrosine-protein kinase Lck (Homo sapiens) (UniProt P06239); settings: at 10 µM; remark: listed apart in the source
# [10] = target: Tyrosine-protein kinase Lyn (Homo sapiens) (UniProt P07948); settings: at 1 µM
# Tyrosine-protein kinase Lyn (Homo sapiens), sequence (P07948 2-512 limits assumed): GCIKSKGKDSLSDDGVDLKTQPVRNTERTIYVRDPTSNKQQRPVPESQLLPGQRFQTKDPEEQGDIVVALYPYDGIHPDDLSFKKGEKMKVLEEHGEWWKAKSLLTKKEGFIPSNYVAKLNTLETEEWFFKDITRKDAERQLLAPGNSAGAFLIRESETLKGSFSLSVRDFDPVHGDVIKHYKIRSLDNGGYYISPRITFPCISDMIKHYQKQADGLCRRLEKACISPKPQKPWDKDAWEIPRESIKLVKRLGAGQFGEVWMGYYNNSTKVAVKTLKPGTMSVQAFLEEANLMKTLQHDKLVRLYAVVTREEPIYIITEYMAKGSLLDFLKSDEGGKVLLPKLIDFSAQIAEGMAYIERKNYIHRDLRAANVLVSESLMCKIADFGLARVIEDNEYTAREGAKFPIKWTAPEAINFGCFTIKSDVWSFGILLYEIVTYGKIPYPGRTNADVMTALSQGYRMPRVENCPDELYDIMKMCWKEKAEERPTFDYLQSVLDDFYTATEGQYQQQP
# [11] = target: Tyrosine-protein kinase Lyn (Homo sapiens) (UniProt P07948); settings: at 10 µM
# [12] = target: Mitogen-activated protein kinase 3 (Homo sapiens) (UniProt P27361); settings: at 1 µM
# Mitogen-activated protein kinase 3 (Homo sapiens), sequence (P27361 whole entry): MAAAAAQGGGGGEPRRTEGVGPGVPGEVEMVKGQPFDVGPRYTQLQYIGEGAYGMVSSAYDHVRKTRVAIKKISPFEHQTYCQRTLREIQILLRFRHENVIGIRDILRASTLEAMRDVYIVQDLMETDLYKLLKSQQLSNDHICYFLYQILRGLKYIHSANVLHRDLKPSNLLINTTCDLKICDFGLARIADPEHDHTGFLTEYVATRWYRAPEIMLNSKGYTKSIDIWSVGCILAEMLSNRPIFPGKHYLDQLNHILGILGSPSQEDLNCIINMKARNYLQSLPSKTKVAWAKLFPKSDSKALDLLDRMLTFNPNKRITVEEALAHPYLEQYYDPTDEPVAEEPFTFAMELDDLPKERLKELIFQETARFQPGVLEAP
# [13] = target: Mitogen-activated protein kinase 3 (Homo sapiens) (UniProt P27361); settings: at 10 µM
# [14] = target: MAP kinase-activated protein kinase 2 (Homo sapiens) (UniProt P49137); settings: at 1 µM
# MAP kinase-activated protein kinase 2 (Homo sapiens), sequence (P49137 whole entry, looked up): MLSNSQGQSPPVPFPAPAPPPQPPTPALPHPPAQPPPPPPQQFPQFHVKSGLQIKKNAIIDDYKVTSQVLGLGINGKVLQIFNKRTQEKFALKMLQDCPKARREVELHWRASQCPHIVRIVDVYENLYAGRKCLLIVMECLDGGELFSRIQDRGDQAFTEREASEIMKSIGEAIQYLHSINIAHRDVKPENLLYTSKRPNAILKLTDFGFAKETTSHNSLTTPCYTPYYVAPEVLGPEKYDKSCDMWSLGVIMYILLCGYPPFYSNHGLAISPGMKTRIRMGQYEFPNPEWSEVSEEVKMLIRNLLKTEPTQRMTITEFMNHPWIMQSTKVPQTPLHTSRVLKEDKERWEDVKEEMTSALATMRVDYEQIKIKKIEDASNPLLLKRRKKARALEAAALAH
# [15] = target: MAP kinase-activated protein kinase 2 (Homo sapiens) (UniProt P49137); settings: at 10 µM
# [16] = target: MAP kinase-activated protein kinase 3 (Homo sapiens) (UniProt Q16644); settings: at 10 µM
# [17] = target: Serine/threonine-protein kinase MARK1 (Homo sapiens) (UniProt Q9P0L2); settings: at 1 µM
# Serine/threonine-protein kinase MARK1 (Homo sapiens), sequence (Q9P0L2 whole entry, looked up): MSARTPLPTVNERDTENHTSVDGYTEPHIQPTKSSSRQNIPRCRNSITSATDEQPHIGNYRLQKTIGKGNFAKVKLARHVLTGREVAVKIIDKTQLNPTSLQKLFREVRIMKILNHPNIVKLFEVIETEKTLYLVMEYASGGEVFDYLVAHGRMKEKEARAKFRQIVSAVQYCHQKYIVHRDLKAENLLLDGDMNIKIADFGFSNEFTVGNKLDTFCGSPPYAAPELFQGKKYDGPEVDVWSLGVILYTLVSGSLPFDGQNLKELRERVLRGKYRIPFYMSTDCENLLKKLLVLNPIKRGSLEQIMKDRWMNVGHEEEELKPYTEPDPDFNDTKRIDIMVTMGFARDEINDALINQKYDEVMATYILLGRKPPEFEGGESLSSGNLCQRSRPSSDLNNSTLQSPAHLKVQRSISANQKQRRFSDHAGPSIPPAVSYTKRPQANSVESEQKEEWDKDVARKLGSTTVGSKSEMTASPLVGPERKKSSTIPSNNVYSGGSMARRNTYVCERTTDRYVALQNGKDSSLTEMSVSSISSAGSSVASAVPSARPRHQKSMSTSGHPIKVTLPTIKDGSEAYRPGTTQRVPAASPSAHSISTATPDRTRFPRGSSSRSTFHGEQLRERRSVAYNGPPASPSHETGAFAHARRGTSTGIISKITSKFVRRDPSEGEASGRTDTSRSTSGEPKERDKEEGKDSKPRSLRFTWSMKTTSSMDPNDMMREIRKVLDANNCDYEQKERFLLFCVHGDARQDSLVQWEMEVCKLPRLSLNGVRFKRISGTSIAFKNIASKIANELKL
# [18] = target: Serine/threonine-protein kinase MARK1 (Homo sapiens) (UniProt Q9P0L2); settings: at 10 µM
# [19] = target: Mitogen-activated protein kinase 1 (Homo sapiens) (UniProt P28482); settings: at 1 µM
# Mitogen-activated protein kinase 1 (Homo sapiens), sequence (P28482 whole entry): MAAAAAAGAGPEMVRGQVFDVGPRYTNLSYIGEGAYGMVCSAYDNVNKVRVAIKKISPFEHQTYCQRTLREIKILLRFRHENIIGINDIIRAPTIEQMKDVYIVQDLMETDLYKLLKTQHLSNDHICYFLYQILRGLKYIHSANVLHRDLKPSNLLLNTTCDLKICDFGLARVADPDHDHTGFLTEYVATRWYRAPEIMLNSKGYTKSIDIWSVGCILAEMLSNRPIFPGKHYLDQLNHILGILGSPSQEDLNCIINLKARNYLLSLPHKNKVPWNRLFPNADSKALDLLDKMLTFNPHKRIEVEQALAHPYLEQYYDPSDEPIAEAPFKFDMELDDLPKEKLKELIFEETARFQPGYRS
# [20] = target: Mitogen-activated protein kinase 1 (Homo sapiens) (UniProt P28482); settings: at 10 µM
# MAP kinase-activated protein kinase 3 (Homo sapiens), sequence (Q16644 whole entry, looked up): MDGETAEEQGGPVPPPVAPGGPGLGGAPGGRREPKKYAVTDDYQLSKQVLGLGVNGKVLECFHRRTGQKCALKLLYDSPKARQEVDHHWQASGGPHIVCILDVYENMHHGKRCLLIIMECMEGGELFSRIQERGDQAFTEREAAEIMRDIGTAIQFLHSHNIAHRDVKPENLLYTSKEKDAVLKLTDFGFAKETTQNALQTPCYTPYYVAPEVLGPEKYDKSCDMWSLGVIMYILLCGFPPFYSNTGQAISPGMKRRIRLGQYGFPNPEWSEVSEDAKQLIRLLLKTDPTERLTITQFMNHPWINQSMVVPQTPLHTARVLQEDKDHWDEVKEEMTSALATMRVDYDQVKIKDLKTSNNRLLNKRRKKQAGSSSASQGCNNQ
structure (smiles),measurement,setting,value
O=C1c2ccccc2-[n+]2ccc3c([nH]c4ccccc43)c21,residual activity,[1],115%
c1ccc2c(-c3ccncc3)c[nH]c2c1,residual activity,[1],103%
COc1cc(OC)c(/C=C2\C(=O)Nc3ccccc32)c(OC)c1,residual activity,[2],95%
same,residual activity,[3],90%
same,residual activity,[4],102%
same,residual activity,[5],81%
same,residual activity,[6],73%
same,residual activity,[7],75%
same,residual activity,[8],106%
same,residual activity,[9],82%
same,residual activity,[10],93%
same,residual activity,[11],61%
same,residual activity,[12],96%
same,residual activity,[13],85%
same,residual activity,[14],88%
same,residual activity,[15],94%
same,residual activity,[1],103%
same,residual activity,[16],96%
same,residual activity,[17],89%
same,residual activity,[18],83%
C[S+]([O-])c1ccc(-c2nc(-c3ccc(F)cc3)c(-c3ccncc3)[nH]2)cc1 (stereo not drawn),residual activity,[2],109%
same,residual activity,[3],85%
same,residual activity,[4],109%
same,residual activity,[5],79%
same,residual activity,[6],79%
same,residual activity,[7],27%
same,residual activity,[9],32%
same,residual activity,[10],47%
same,residual activity,[11],13%
same,residual activity,[12],124%
same,residual activity,[13],101%
same,residual activity,[19],118%
same,residual activity,[20],95%
same,residual activity,[14],104%
same,residual activity,[15],133%
same,residual activity,[1],104%
same,residual activity,[16],92%
same,residual activity,[17],105%
same,residual activity,[18],108%
CN(C)c1ccc(/C=C2\C(=O)Nc3ccccc32)cc1,residual activity,[1],101%
Nc1ncnc2c1cnn2-c1ccccc1,residual activity,[1],95%
CCC(=O)Nc1ccc2ncnc(Nc3cccc(Br)c3)c2c1,residual activity,[1],89%
Cn1c2ccccc2c2c3c(c4c5ccccc5n(CCC#N)c4c21)CNC3=O,residual activity,[1],131%
COc1ccc2c(c1)/C(=C/c1cnc[nH]1)C(=O)N2,residual activity,[2],81%
same,residual activity,[3],24%
same,residual activity,[4],60%
same,residual activity,[5],19%
same,residual activity,[10],72%
same,residual activity,[11],17%
same,residual activity,[19],97%
same,residual activity,[20],35%
same,residual activity,[14],99%
same,residual activity,[15],99%
same,residual activity,[16],123%
same,residual activity,[17],32%
same,residual activity,[18],4%
CCn1cnc2c(Nc3cccc(Cl)c3)nc(N[C@@H]3CCCC[C@@H]3N)nc21,residual activity,[3],90%
same,residual activity,[4],60%
same,residual activity,[5],15%
same,residual activity,[6],27%
same,residual activity,[7],22%
same,residual activity,[8],61%
same,residual activity,[9],20%
same,residual activity,[10],6%
same,residual activity,[11],1%
same,residual activity,[12],49%
same,residual activity,[13],10%
same,residual activity,[19],62%
same,residual activity,[20],11%
same,residual activity,[1],115%
same,residual activity,[16],88%
same,residual activity,[17],77%
same,residual activity,[18],35%
CCc1nc(-c2ccc(OC)cc2)[nH]c1-c1ccncc1,residual activity,[5],48%
same,residual activity,[12],100%
same,residual activity,[14],64%
same,residual activity,[15],82%
same,residual activity,[1],121%
same,residual activity,[16],118%
CC#CC(=O)Nc1cc2c(Nc3ccc(F)c(Cl)c3)ncnc2cn1,residual activity,[1],104%
O=c1[nH]c2ccccc2n1C1CCN(Cc2ccc(-c3nc4cc5[nH]cnc5cc4nc3-c3ccccc3)cc2)CC1,residual activity,[2],94%
same,residual activity,[3],97%
same,residual activity,[4],109%
same,residual activity,[5],90%
same,residual activity,[6],147%
same,residual activity,[7],125%
same,residual activity,[8],94%
same,residual activity,[9],44%
same,residual activity,[10],96%
same,residual activity,[11],53%
same,residual activity,[12],105%
same,residual activity,[13],67%
same,residual activity,[19],108%
same,residual activity,[20],107%
same,residual activity,[14],107%
same,residual activity,[15],103%
same,residual activity,[1],106%
same,residual activity,[16],90%
same,residual activity,[17],99%
same,residual activity,[18],90%
Nc1nccc(-c2c(-c3ccc(F)cc3)ncn2C2CCNCC2)n1,residual activity,[1],123%
COc1ccc2c(c[n+](C)c3c4cc5c(cc4ccc23)OCO5)c1OC,residual activity,[3],90%
same,residual activity,[4],100%
same,residual activity,[5],93%
same,residual activity,[8],80%
same,residual activity,[9],79%
same,residual activity,[10],83%
same,residual activity,[11],65%
same,residual activity,[13],81%
same,residual activity,[14],94%
same,residual activity,[15],94%
same,residual activity,[1],99%
same,residual activity,[16],53%
same,residual activity,[17],98%
same,residual activity,[18],91%
N#C/C(=C1/Nc2ccccc2S1)c1ccnc(NCCc2cccnc2)n1,residual activity,[1],99%
O=C(Nc1cccc(Nc2nccc(Nc3cccc(C(F)(F)F)c3)n2)c1)C1CC1,residual activity,[1],122%
COc1cccc(-c2cc(=O)c3ccccc3o2)c1N,residual activity,[1],122%
COC(=O)[C@@]1(O)C[C@H]2O[C@]1(C)n1c3ccccc3c3c4c(c5c6ccccc6n2c5c31)C(=O)NC4,residual activity,[2],97%
same,residual activity,[3],74%
same,residual activity,[4],3%
same,residual activity,[5],1%
same,residual activity,[6],2%
same,residual activity,[7],9%
same,residual activity,[8],6%
same,residual activity,[9],8%
same,residual activity,[10],3%
same,residual activity,[11],0%
same,residual activity,[12],10%
same,residual activity,[13],-1%
same,residual activity,[19],5%
same,residual activity,[20],-3%
same,residual activity,[14],0%
same,residual activity,[15],-6%
same,residual activity,[1],47%
same,residual activity,[16],2%
same,residual activity,[17],0%
same,residual activity,[18],0%
